# Screening results: PubChem BioAssay, Broad Institute
# The list is not random: actives were taken first. Their share in the collection is about 2.5%.
# RAD52 inh – RAD52 (human) annealing inhibition; P43351; recombinant RAD52 DNA annealing, FRET fluorescence; inhibition, % at 18.7 µM; 360,000 tested, 0.46% active; AID 651710;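 active means every replicate showing at least 50% inhibition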
# Target sequence (P43351 whole entry, looked up): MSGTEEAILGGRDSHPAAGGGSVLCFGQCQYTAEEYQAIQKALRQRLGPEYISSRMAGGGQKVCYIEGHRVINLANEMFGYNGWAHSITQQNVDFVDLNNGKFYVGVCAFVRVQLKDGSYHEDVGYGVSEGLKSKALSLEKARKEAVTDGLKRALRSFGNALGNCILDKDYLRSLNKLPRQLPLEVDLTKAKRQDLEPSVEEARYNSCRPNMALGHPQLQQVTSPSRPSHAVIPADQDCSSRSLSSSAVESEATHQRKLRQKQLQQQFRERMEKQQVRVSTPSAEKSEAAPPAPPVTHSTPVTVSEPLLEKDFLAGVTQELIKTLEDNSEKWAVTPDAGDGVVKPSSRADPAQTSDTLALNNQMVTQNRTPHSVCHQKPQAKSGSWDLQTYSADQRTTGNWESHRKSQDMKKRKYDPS
# rRNA inh HTS – inhibitors of bacterial rRNA selective over humanized ribosomes; GFP signal change (wild-type ribosome), % (no concentration beside the values); AID 720706; E. coli WT GFP vs humanized-ribosome RFP mutants, fluorescence, 24 h; hits give low values; DMSO median 0, no signal -100; 350,000 tested, 1.6% active;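 active means significant combined selectivity score with lowered wild-type GFP, culture density cut under 30%, mutant RFP and density less affected; inactive means any of these conditions unmet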
# CASP6 VEID inh – inhibitors of human caspase-6; P55212; purified caspase-6, Z-VEID-R110 cleavage fluorescence; inhibition, % at 12.5 µM; 350,000 tested, 0.53% active; AID 686996;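 active means mean inhibition across replicates at least about 35%, with every replicate also reaching that limit, limit read from the data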;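 further: 0% = median of neutral control wells and 100% = no fluorescence left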
# AF4-AF9 inh – MLL-AF4/AF9 protein interaction inhibition. AlphaScreen, biotin-AF4 peptide binding to FLAG-AF9. 350,000 tested, 0.47% active. P42568. inhibition, % at 10 µM;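 active means every replicate reaching a set inhibition limit, whatever the replicate mean, cut at about 25% in these data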;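 further: 0% = plate neutral control median and 100% = total signal loss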
# NSD2 HMT inh – inhibitors of human histone methyltransferase NSD2 | inhibition, % at 12.5 µM | 310,000 tested, 0.54% active | NSD2 peptide methylation, AlphaScreen, 120 min | O96028 | AID 743445; in the data active means inhibition above about 50%
# Alpha artifact – interferes with AlphaScreen signal, flagging NSD2 false positives | shares compounds with NSD2 HMT inh | AlphaScreen artifact counterscreen, preloaded methylated H4 peptide | AC35, µM (titrated, usually from 10 µM), for inactives: at the top dose activity change, negative = signal loss | 1,500 tested, 9.4% active; call rule not given here
# * = called active by the depositor; i = inactive; · = no result given.
SMILES,RAD52 inh,rRNA inh HTS,CASP6 VEID inh,AF4-AF9 inh,NSD2 HMT inh,Alpha artifact
O=C(NCc1ccc(Cl)cc1)c1ccc(S(=O)(=O)N2CCCCC2)cc1,-9,10,-3,1,53*,0%
O=C(/C=C/c1ccco1)Nc1scc(-c2ccccc2)c1C(=O)O,-22,-34*,44*,-6,103*,-7%
S=C(NCc1ccccc1)Nc1cccc2cnccc12,-6,14,1,3,0,·
c1ccc(CN2CCN(c3nc(-c4ccccc4)nc(-n4ccnc4)n3)CC2)cc1,·,·,·,·,63*,-4%
CC(Nc1cccc2ccccc12)C(=O)N/N=C/c1ccccn1 (centres undefined),·,·,·,·,132*,-8%
CNCCCCOc1ccccc1-c1ccccc1,-3,-9,1,-3,64*,-7%
C[C@H]1CN([C@@H](C)CO)C(=O)c2cccc(NS(=O)(=O)c3ccc(Cl)cc3)c2O[C@H]1CN(C)C(=O)Nc1ccc(F)cc1,19,-2,-2,3,·,·
Cc1cccc(NC(=O)C2CCN(C(=O)NCc3ccccc3)CC2)c1C,-5,6,1,-2,66*,0%
CCC(=O)N1CC2(C1)[C@H](c1ccc(-c3ccccc3OC)cc1)[C@H](CO)N2C(C)=O,-18,1,2,-1,·,·
C[C@H]1CCCCO[C@H](CN(C)S(=O)(=O)c2ccc(Cl)cc2)[C@@H](C)CN([C@@H](C)CO)C(=O)c2cc(NC(=O)CCC(F)(F)F)ccc2O1,6,1,-1,-1,·,·
COCCN1CC(=O)N2C(c3cccc(C)c3)c3[nH]c4ccccc4c3C[C@H]2C1=O (some centres undefined),-11,5,3,1,52*,-7%
COc1ccc2c3c([nH]c2c1)[C@@H](CO)N(Cc1nccs1)CC31CN(C(=O)C2CCCCC2)C1,·,-1,·,·,·,·
CCOC(=O)c1c(C)[nH]c(C)c1C(=O)COC(=O)[C@@H]1CCCN1S(=O)(=O)c1ccc(Cl)cc1,-17,-42,9,17,76*,-5%
O=C(C[C@H]1C=C[C@H](NC(=O)C2CCOCC2)[C@H](CO)O1)NCC1CCCCC1,4,-8,0,-1,·,·
O=C(O)c1cccc(NC2=C(Cl)C(=O)c3ccccc3C2=O)c1,-9,-21,25,-3,99*,-4%
O=C1C(Cl)=C(NCCc2ccccc2)C(=O)c2ccccc21,1,-37*,44*,-5,81*,-18%
COc1ccc(CC2=CC(=O)c3ccccc3C2=O)cc1,-32,-20,4,-3,55*,-4%
CC(NC(=O)C1C2C=CC(C2)C1C(=O)O)c1ccccc1 (centres undefined),·,·,·,·,-4,·
O=c1c2ccc([N+](=O)[O-])cc2sn1-c1ccccc1,·,·,·,·,59*,-11%
O=C(COc1ccc(F)cc1Cl)Nc1cc(S(=O)(=O)N2CCOCC2)ccc1N1CCCCC1,-123,9,-2,0,-6,·
COc1ccc(NC(=O)Nc2cccc3c2O[C@@H](CN(C)Cc2ccc(Cl)c(Cl)c2)[C@@H](C)CN([C@H](C)CO)C3=O)cc1,·,-5,·,·,·,·
CC(C)NC(=S)N/N=C/c1c[nH]c2ccccc12,·,·,·,·,4,·
O=C(CSc1nccn1-c1ccc(F)cc1)NCc1ccc(F)cc1,-15,1,2,1,50*,-12%
CCOC(=O)C1=C(C)N=c2s/c(=C\c3ccc(O)c([N+](=O)[O-])c3)c(=O)n2C1c1ccccc1OC (centres undefined),-14,11,3,-22,72*,-6%
Cc1ccc(NC(=O)CCn2c(=O)oc3ccccc32)cc1,·,·,·,·,55*,-1%
CCN1CCCC1CNC(=O)c1ccc2c(c1)N(Cc1ccccc1F)C(=O)c1ccccc1S2(=O)=O (centres undefined),-7,1,-16,10,15,·
O=C(NCCCO)c1ccc2nc(-c3ccco3)c(-c3ccco3)nc2c1,23,2,55*,-8,107*,-2%
O=C(Cc1ccccc1Cl)Nc1cccc(S(=O)(=O)N2CCOCC2)c1,1,7,-1,-12,0,·
CCCCc1ccc(NC(=O)CSc2nc(=O)n(CCN(CC)CC)c3c2CCCC3)cc1,7,-58,16,1,66*,-3%
COc1cc(OC)cc(C(=O)NC(C)c2ccc(Br)cc2)c1 (centres undefined),-16,16,3,-1,-1,·
